Source: PubChem BioAssay (National Center for Advancing Translational Sciences (NCATS))
An excerpt weighted towards active compounds, which were near 0.99% of everything screened.
WRN helicase inh = qHTS for Inhibitors of WRN Helicase; WRN helicase unwinding, fluorescent forked duplex, kinetic; hit rate 0.46% among 360,000; Bifunctional 3'-5' exonuclease/ATP-dependent helicase WRN (Homo sapiens), Q14191; Potency, µM (doses to about 114 µM), for inactives: at the highest dose activity change, negative = inhibition, usual class: inhibitors; also: nearly all actives have a fitted effect of over 55% in size
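WRN at 20 nM final preincubated with compound 15 min at room temperature; reaction started with 100 nM fluorophore/quencher forked duplex oligonucleotide and 2 mM ATP final. Unwinding followed kinetically by red fluorescence (ex 525, em 598 nm).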
BLM helicase inh = qHTS Assay for Inhibitors of Bloom's syndrome helicase (BLM). recombinant BLM DNA unwinding, fluorescence dequenching. hit rate 0.2% among 350,000. RecQ-like DNA helicase BLM (Homo sapiens), P54132. Potency, µM (highest dose often 56.1 µM), for inactives: at the highest dose activity change, negative = inhibition, hits mostly inhibitors;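 also: plate controls were vehicle for no effect and no enzyme for full effect; nearly all actives have a fitted effect of over 35% in size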
L3MBTL1 inh = qHTS Assay for the Inhibitors of L3MBTL1. AlphaScreen L3MBTL1–H3K9me1 peptide binding. Lethal(3)malignant brain tumor-like protein 1 (Homo sapiens), Q9Y468. Potency, µM (top dose mostly 57.1 µM), for the others: top-dose activity, negative = inhibition, actives largely listed as inhibitors. AID 485360, 2010. hit rate 0.66% among 230,000; also: nearly all actives have a fitted effect of over 60% in size
Target sequence (Q9Y468 whole entry, looked up): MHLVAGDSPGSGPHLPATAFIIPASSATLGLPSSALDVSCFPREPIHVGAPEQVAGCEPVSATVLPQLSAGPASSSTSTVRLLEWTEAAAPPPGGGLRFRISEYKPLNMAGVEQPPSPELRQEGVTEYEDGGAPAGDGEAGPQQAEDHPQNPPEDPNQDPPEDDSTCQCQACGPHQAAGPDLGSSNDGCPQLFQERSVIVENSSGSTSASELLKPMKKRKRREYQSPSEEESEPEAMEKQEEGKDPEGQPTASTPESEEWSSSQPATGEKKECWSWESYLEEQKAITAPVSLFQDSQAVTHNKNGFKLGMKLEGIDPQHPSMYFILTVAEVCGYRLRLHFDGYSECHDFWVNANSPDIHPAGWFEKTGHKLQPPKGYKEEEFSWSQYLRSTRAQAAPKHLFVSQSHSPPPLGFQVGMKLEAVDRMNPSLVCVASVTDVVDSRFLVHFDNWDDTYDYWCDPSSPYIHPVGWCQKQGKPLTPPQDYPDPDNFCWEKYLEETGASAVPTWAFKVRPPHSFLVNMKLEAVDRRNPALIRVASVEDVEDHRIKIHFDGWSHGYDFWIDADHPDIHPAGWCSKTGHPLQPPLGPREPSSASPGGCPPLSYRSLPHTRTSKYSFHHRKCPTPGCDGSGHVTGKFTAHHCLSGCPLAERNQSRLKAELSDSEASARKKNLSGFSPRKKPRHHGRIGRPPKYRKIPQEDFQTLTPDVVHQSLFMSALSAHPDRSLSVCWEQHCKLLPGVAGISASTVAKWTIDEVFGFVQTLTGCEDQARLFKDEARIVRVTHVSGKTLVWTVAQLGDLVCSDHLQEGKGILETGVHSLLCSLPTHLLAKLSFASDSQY
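L3MBTL1 50 nM + b-AHA-H3(1-15)K9me1 75 nM, 30 min RT; compound added, 30 min RT; streptavidin donor/Ni-chelate acceptor beads 10 ug/mL each final, 30 min RT dark; AlphaScreen read.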
FEN1 inhibitor = qHTS Assay for the Inhibitors of Human Flap endonuclease 1 (FEN1); P39748; Potency, µM (titrated, usually from 114 µM), for the others: top-dose activity change, negative = inhibition, usual class: inhibitors; Recombinant FEN1 flap cleavage, fluorescence, 15 min; hit rate 0.35% among 390,000; also: nearly all actives have a fitted effect of over 65% in size
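Potency values derive from four-parameter Hill fits of normalized qHTS data. The reaction used 10 nM FEN1 preincubated 15 min at room temperature with compound, then 50 nM DNA substrate, read at 0 and 15 min.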
RECQ1 helicase = qHTS Assay for Inhibitors of RecQ-Like Dna Helicase 1 (RECQ1) | hit rate 0.54% among 240,000 | RECQ1 DNA unwinding, red fluorescence kinetic read | AID 2549, 2010 | Potency, µM (doses to about 57.3 µM), without a hit: at the top dose activity, negative = inhibition, actives largely listed as inhibitors;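 also: plate controls were vehicle for no effect and no enzyme for full effect; nearly all actives have a fitted effect of over 30% in size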
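RECQ1T1 50 nM; forked duplex (20 bp + 30-nt ss tails) 200 nM, ATP 2 mM final; pH 8.0, 2 mM MgCl2, 2.5 ug/ml poly(dI-dC); 15 min compound preincubation; discontinuous kinetic read over 2 h at RT.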
Active calls of the source: *; i = inactive; ? = inconclusive; nt = not tested or not shown; [ ] = remark or other dose. Calls follow the shape of the dose curve; as a rule, active = well fitted curve in the direction sought with a large enough effect; inconclusive = small, poorly fitted or top-dose-only effect, or another doubt; inactive = no such curve, though single readings can be large; an effect the other way counts as inactive or inconclusive. Unless noted, % is scaled to controls: 0 for no effect and ±100 for the full control effect; potency is read from the fitted curve at half-maximal effect.

SMILES	WRN helicase inh	BLM helicase inh	L3MBTL1 inh	FEN1 inhibitor	RECQ1 helicase
O=[N+]([O-])c1ccccc1/C=N\Nc1nccs1	2%	0%	-11%	2%	nt
CC(C)OC(=O)CN1C(=O)C(C)(C)Oc2ccc(C(=O)NC3CC3)cc21	12%	0%	20%[11.4 µM]	-3%	3%
CCOC(=O)COc1ccc(Br)cc1/C=C/c1[nH]c(=O)[nH]c(=O)c1[N+](=O)[O-]	-6%[11.6 µM]	-5%	nt	?	-2%
CCOC(=O)C(C)C(C)=O (centres undefined)	16µM*	nt	0%	-168%	-2%
COc1ccc(NC(=O)c2csnn2)cc1	nt	-1%	nt	1%	nt
N#C/C(=C\c1c[nH]c2ccccc12)C(=O)c1ccc(O)c(O)c1	nt	nt	nt	3.4µM*	11µM*
O=c1c2c([N+](=O)[O-])cc([N+](=O)[O-])cc2sn1-c1ccc(Br)cc1	79µM*	-2%	-18%	-9%	0%
Cc1ccc(S(=O)(=O)Nc2c(O)ccc3ccccc23)cc1	40µM*	nt	nt	?	nt
CCOC(=O)C1=C(C)N(C[C@@H]2CC[C@@H](Cc3ccc(-c4ccccc4)cc3)O2)C(=O)NC1c1ccc(SCc2ccco2)c([N+](=O)[O-])c1 (some centres undefined)	?	nt	32µM*	-24%	nt
N#Cc1nccnc1S(=O)(=O)c1cccs1	50µM*	-8%	-6%	4%	-5%
CCOC(=O)c1c(CN2CCN(C)CC2)oc2ccc(O)cc12	1%	6%	30%	-6%	i
Cc1nc2ccn(Cc3cccnc3)c(=O)c2cc1C(=O)Nc1ccc(F)cc1F	nt	-2%	nt	9%	nt
C=CSc1sc(Cl)c(N2CCOCC2)c1[N+](=O)[O-]	-10%	-7%	-21%	-9%	-8%
CCOC(=O)c1ccc2c(c1)C1C=CCC1C(C(=O)O)N2 (centres undefined)	nt	28µM*	3.2µM*	nt	8.9µM*
O=C(O)C1Sc2[nH]c(=O)sc2C2c3ccc(O)cc3OC(=O)C12 (centres undefined)	25µM*	-16%	-2%	?	28%
Cc1ccc(S(=O)c2ccc([N+](=O)[O-])c3nonc23)cc1 (centres undefined)	79µM*	nt	nt	nt	nt
CC1Cc2ccccc2N1C(=O)COC(=O)c1ccc(N(C)C)cc1 (centres undefined)	56µM*	nt	13%	-9%	nt
CN(C1=C(N2CCOCC2)C(=O)c2ccccc2C1=O)c1ccccc1	1%	-4%	25µM*	-3%	-4%
Cc1ccc(S(=O)(=O)/N=C2/C=C(Sc3ncn[nH]3)C(=O)c3ccccc32)c(C)c1	nt	28µM*	?	nt	-12%
CCCC(=O)Nc1nnc(SCC(=O)NCc2ccc3c(c2)OCO3)s1	5%	5%	17%	3%	-2%
Nc1ccc(N=Nc2ccccc2)c(N)n1	0%	-8%	-11%	16%	-5%
CCN(CC)S(=O)(=O)c1cccc(C(=O)N/N=C(\C)c2ccc(O)cc2O)c1	-18%	-3%	14µM*	-3%	i
Cc1cc(N/N=C/c2ccc(O)cc2)nc(NS(=O)(=O)c2ccccc2)n1	-28%[57.1 µM]	2%	32µM*	-7%	-1%
O=C(Cn1nnc(-c2cc(C(F)(F)F)cc(C(F)(F)F)c2)n1)NNC(=S)Nc1ccc(Cl)cc1	-12%	18µM*	-23%	-32%	5%
CCOC(=O)N1CCN(Cc2nc3cc(NC(=O)c4cccc(C)c4)ccc3n2C(C)C)CC1	nt	-3%	nt	-7%	nt
SMILES	WRN helicase inh	BLM helicase inh	L3MBTL1 inh	FEN1 inhibitor	RECQ1 helicase
CCOC(=O)c1cc2c(=O)n3ccccc3nc2n(Cc2ccco2)c1=NC(=O)c1cccc(OC)c1	-20%	?	0%	-10%	-10%
CCOc1cc(/C=C2\SC(=S)N(Nc3ccccc3)C2=O)ccc1O	18µM*	-22%	?	?	25µM*
COc1cccc(NC(=S)NN=C2CCC(C(C)(C)C)CC2)c1 (centres undefined)	-10%	-6%	-11%	-9%	-6%
CC(C)c1ccc(S(=O)(=O)/N=C2/C=C(Sc3ncn[nH]3)C(=O)c3ccccc32)cc1	32µM*	10µM*	?	79µM*	0%
Cc1cc(SCC(=O)OCC(=O)NCc2ccc3c(c2)OCO3)c(C)cc1Br	-8%	-9%	7%	-18%	-15%
Nc1c(O)ccc2c1C(=O)c1ccccc1C2=O	-33%	-26%	?	50µM*	-23%
Cc1ccccc1NC(=O)CSc1nnc(-c2ccco2)n1N	-12%	nt	-7%	-1%	nt
ClCC1CSC(=NC23CC4CC(CC(C4)C2)C3)O1 (centres undefined)	-12%	-5%	-13%	10%	12%
COc1cc2c(NC3CCN(C)CC3)nc(N3CCCN(C)CC3)nc2cc1OCC1CCCNC1 (centres undefined)	nt	nt	nt	20µM*	nt
Cc1ccn2c(Nc3ccc4c(c3)OCO4)c(-c3ccccn3)nc2c1	-23%	-9%	8.9µM*	?	2%
O=[N+]([O-])c1ccc(-c2cc(-c3ccc(Cl)cc3)n[nH]2)cc1	100µM*	-18%	-1%	-3%	i
CC(=O)Nc1ccc(NC(=S)NC(=O)/C=C/c2ccco2)cc1	?	-11%	2%[2.29 µM]	50µM*	nt
CN1CCC(N(C)C(=S)NC(=O)c2cc(-c3cccc(Br)c3)nc3ccccc23)CC1	-16%	1%	-10%[11.4 µM]	-5%	-2%
O=c1cc(-c2ccc(O)c(O)c2)oc2cc(O)c([C@@H]3O[C@H](CO)[C@@H](O)[C@H](O)[C@H]3O)c(O)c12	-18%	7%	?	?	i
O=C(CCNC(=O)c1ccc(Br)cc1)NNC(=O)c1ccccc1	-20%	nt	4%	9%	nt
Cc1cccc(NC(=O)CCN2C(=O)C3C4C=CC(C4)C3C2=O)n1 (centres undefined)	14%	-4%	10%	6%	-16%
COc1cccc(NC(=O)Cn2nc(Cc3cccnc3)c3ccccc3c2=O)c1	5%	3%	nt	-1%	-3%
Nc1ncnc2oc(-c3ccoc3)c(-c3ccco3)c12	nt	nt	nt	18µM*	nt
Cc1cc(C)c2c(n1)nn1c(N3CCN(c4ccccc4C)CC3)cc(C)nc21	0%	nt	nt	-20%	nt
COc1ccc2c(c1O)C(=O)c1ccccc1C2=O	nt	0%	0%	nt	-3%
O=C(N/N=C/c1ccccc1O)NC12CC3CC(CC(C3)C1)C2	-4%	-8%	nt	-29%	nt
Cc1ccc(/C=C2\S/C(=N/S(=O)(=O)c3cccs3)NC2=O)cc1	50µM*	-10%	-7%	?	3%
CCOC(=O)C[C@@H](CC(C)=O)C(=O)OCC	nt	1%[12.4 µM]	nt	nt	-1%[11.5 µM]
CN(C)c1ccc(C(c2ccc(N(C)C)cc2)c2ccc([N+](=O)[O-])cc2)cc1	-6%	-12%	28µM*	0%	6%
CCCC(=O)N1CCN(c2nc3ccc(Br)cc3s2)CC1	3%[11.6 µM]	-2%	nt	25µM*	nt
CCOC(=O)NC1(Nc2ccc(Cl)cn2)Oc2ccccc2O1	nt	-7%	11µM*	nt	22µM*
COc1ccc(OC)c(/C=C/c2ccc3ccccc3[n+]2C)c1	nt	nt	nt	45µM*	nt
